A selection: hits, their analogues and other compounds. The true share with any hit is near 12%.
Shiga toxin inh – inhibitors of Shiga toxin in Vero cells. AID 2315. 290,000 tested, 9.2% active. inhibition, % at 38.7 µM. Vero cells, Shiga toxin protein synthesis inhibition reporter; in the data active = inhibition mostly above about 28%, no sharp cut-off; inactive = mostly below about 43%; also: 0% is about no effect
FMDV antiviral – foot and mouth disease virus antiviral activity | 410,000 tested, 1.2% active | FMDV antiviral cell-based qHTS | AID 1159524 | Potency, µM (doses to about 57.9 µM), for the others: top-dose activity change, negative = inhibition, hits mostly inhibitors; calls by dose curve; tested in HEK293T cells; also: read-out not given here; potency is read from the fitted curve at half-maximal effect; % is scaled to controls: 0 for no effect and ±100 for the full control effect; nearly all actives have a fitted effect of over 45% in size
Cycloheximide cs – counter-screen hit for Shiga toxin inhibitors, cycloheximide; cell reporter, cycloheximide protein synthesis inhibition counterscreen; max response, %; 300,000 tested, 12% active; in the data active = max response mostly above about 13%, no sharp cut-off; inactive = mostly below about 14%; also: read at 38.3 µM for the half of the compounds with a filed dose; 0% is about no effect
Sm TGR inh – S. mansoni TGR enzyme inhibition | Q962Y6 | purified TGR, DTNB reduction, TNB absorbance 405 nm | Potency, µM (doses to about 114 µM), for the others: at the top dose activity change, negative = inhibition, hits mostly inhibitors | 360,000 tested, 3% active | AID 485364; active = well fitted inhibition curve with a large enough effect; inconclusive = small, poorly fitted or top-dose-only effect; inactive = no such curve, though single readings can be large or run the other way; also: potency is read from the fitted curve at half-maximal effect; % is scaled to controls: 0 for no effect and ±100 for the full control effect; nearly all actives have a fitted effect of over 60% in size
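First, TGR (20 nM dispensed) and NADPH were mixed with compound. Second, a 15 min room-temperature incubation followed. Third, further NADPH and then DTNB were added to start the reaction. Finally, TNB absorbance was monitored kinetically.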
Starred values were filed as active, the others as inactive; u = inconclusive; x = not tested or not shown; + = active, no number; [ ] = remark or other dose.

SMILES	Shiga toxin inh	FMDV antiviral	Cycloheximide cs	Sm TGR inh
COc1ccc(C(=O)NCCN2C(=O)S/C(=C\c3cccnc3)C2=O)cc1[N+](=O)[O-]	43*	3%	25*	-12%
CCCNC(=O)CS(=O)Cc1nc(-c2ccccc2C)oc1C (stereo not given)	-5	0%	-8	50µM*
O=C(NNC(=O)c1cc2ccccc2oc1=O)c1ccccc1	62*	31%	20*	-3%
Cc1[nH]n(C(N)=S)c(=O)c1N=Nc1ccc([N+](=O)[O-])cc1Cl	15	-10%	14*	-36%
O=C(COc1ccccc1)Nc1ncn[nH]1	46*	2%	21*	7%
CC[C@H](C)N	-8	x	-2	x
Cc1cccc(N2CCN(C(=O)CNC(=O)Cc3ccccc3)CC2)c1C	x	-15%	x	x
CCCC(=O)Nc1ccc(-c2nc3ncccc3o2)cc1	175	53%	20*	-18%
Cc1cc(N/N=C/c2ccncc2)nc2ccccc12	49*	20%	14	-1%
Cc1ccc(C(=O)/C=C\NCc2ccccc2)cc1	86*	10%	75*	-2%
Cc1cc2n(n1)C(c1sccc1C)Nc1ccccc1-2 (stereo not given)	35	4%	3	2%
COc1cccc(CNC(=O)Cn2nc(C)n3c(cc4cc(C)ccc43)c2=O)c1OC	x	4%	x	3%
O=C(Nc1ccccc1)Nc1ccc2snnc2c1	58*	20%	41*	0%
CCOc1ccc(Nc2c(S(=O)(=O)c3ccc(Cl)cc3)cnc3ccc(OCC)cc23)cc1	x	-18%	x	3%
COc1ccc(-c2nc3cc(C)ccc3cc2CN(C(=O)c2ccc(C)s2)C2CC2)cc1OC	x	-14%	x	x
O=C(c1ccc(Cl)cc1)[C@@H]1[C@@H]2C(=O)N(c3ccccc3)C(=O)[C@@H]2C2c3ccccc3C=NN21 (stereo not given in full)	12	0%	-1	-9%
Cc1ccc(C(=O)OCC(=O)N2CCc3ccccc32)cc1	152*	79%	34*	17%
COCCn1c(C)cc(O)c(C(c2cccc(F)c2)N2CCN(c3ccccc3)CC2)c1=O (stereo not given)	x	-15%	x	7.9µM*
COc1ccc(/C=C2/C(=O)N(Cc3ccco3)C(=O)N(C(C)C)C2=O)cc1	-4	11%	-2	-2%
Cc1ccc(C(=O)O/N=C(\N)c2ccc(Br)cc2)cc1C	130*	45%	42*	2%
CC(NC(=O)c1ccc(N(C)C)cc1)c1ccc(F)cc1 (stereo not given)	-14	1%	1	1%
O=C(CCS(=O)(=O)c1nc(-c2ccc3c(c2)OCO3)cc(C(F)(F)F)n1)Nc1ccc(F)c(Cl)c1	x	u	x	-14%
CS(=O)(=O)c1nc(-c2cccs2)cc(C(F)(F)F)n1	-23	x	-7	7.9µM*
COc1ccc(NC(=O)CC2NCCNC2=O)c(OC)c1 (stereo not given)	x	-5%	x	0%
Cc1cc2nc(SCCOC(=O)Nc3ccccc3)nc(C)c2cc1C	31	0%	-3	2%
SMILES	Shiga toxin inh	FMDV antiviral	Cycloheximide cs	Sm TGR inh
COc1ccc(CCN2C(=O)c3ccccc3NC2c2cc(Cl)c(O)c(OC)c2)cc1 (stereo not given)	-6	-5%	-2	-33%
CCCn1c(NCc2cc(OC)ccc2OC)nc2ccccc21	53	27%	27*	1%
Cc1ccc(C)c(N2CCN(CCCNC(=O)C3COc4ccccc4C3)CC2)c1 (stereo not given)	x	-29%	x	0%
COc1ccc(C2CC(=O)c3cc(-c4nc(-c5cccc([N+](=O)[O-])c5)cs4)c(=O)n(-c4ccc(C)c(C)c4)c3C2)cc1 (stereo not given)	x	-12%	x	5%
CN1C(=O)CC(c2ccccc2)Nc2ccccc21 (stereo not given)	27	13%	3	-3%
Cc1ccc(-c2csc(NC(=O)c3ccc(-c4ccccc4)cc3)n2)o1	96*	-22%	48*	10µM*
Cc1nc2cc(-c3sccc3-n3cccc3)nn2c(C)c1C	60*	-13%	34*	3%
CCCn1nc2cc(C(=O)NCCc3cccs3)ccc2c1OCC	73*	58%	29*	-8%
Cc1ccc2cc(C(c3nnnn3C(C)(C)C)N3CCCCCC3)c(=O)[nH]c2c1 (stereo not given)	6	6%	-3	11µM*
CN(C)C=NC(=O)c1cc(C(=O)c2ccc(C(C)(C)C)cc2)c[nH]1	83*	8%	44*	6%
CC(=O)N1CCC(=NNc2nc3ccccc3s2)CC1	91*	48%	45*	9%
CSc1nc2ccc(NS(=O)(=O)c3cccc(Cl)c3Cl)cc2s1	18	2%	17*	-11%
Clc1ccc(-c2noc3ncnc(NCCCN4CCN(c5ccccc5)CC4)c23)cc1	x	u	x	7%
CCOc1ccc(NC(=O)/C=C\C(=O)N(c2ccc(C(C)C)cc2)C(C(=O)NCc2ccco2)c2ccc(F)cc2)cc1 (stereo not given)	x	-15%	x	56µM*
CCCCNc1c(-c2ccc(SC(C)CC)c(OC)c2)nc2ccc(C)cn12 (stereo not given)	x	22µM*	x	-26%
O=[N+]([O-])c1cccc(C2=N[C@@H](Cc3ccccc3)CO2)c1	+	x	53*	x
Cc1cc(NC(=O)C(C)Oc2ccc(Cl)cc2Cl)no1 (stereo not given)	19	19%	3	1%
Cc1ccc(NC(=O)CN(C)CC(=O)Nc2ccc3c(c2)OCO3)cc1	x	-16%	x	x
CC(C)c1cnc2c(c1SCC(=O)Nc1ccc(C(N)=O)cc1)c(=O)n(C)c(=O)n2C	x	1%	x	7%
Cc1ccc(C(=O)ONc2ccc(N=O)cc2)cc1	85*	u	46*	-7%
CSCC(=O)Nc1ccc(F)c(Cl)c1	23	-13%	-1	u
COc1ccc(-c2cc3nc(C)c(CCC(=O)NC4CCCCC4)c(C)n3n2)c(OC)c1	x	-3%	x	-3%
C/C(=N\NC(=O)c1cc(Cl)ccc1O)c1ccc(Br)s1	18	-21%	20	-16%
Cc1ccccc1CC(=O)Nc1ccc(C(=O)N2CCCC2)cc1	46	0%	25*	8%
CCOCCCNC(=O)/C(C#N)=C/c1ccc(-c2ccc(S(=O)(=O)N3CCOCC3)cc2)o1	-10	-11%	-5	u
SMILES	Shiga toxin inh	FMDV antiviral	Cycloheximide cs	Sm TGR inh
CSC1=N/C(=C/c2ccc(-n3cncn3)cc2)C(=O)N1	-3	17%	4	-6%
CC(C)(C)OC(=O)N1C=CCC1CN1C(=O)COCC1=O (stereo not given)	17	x	10	x
O=C(NC1CCSc2ccccc21)c1cccc(Cl)c1 (stereo not given)	-16	u	1	7.9µM*
COc1ccccc1CNC(=O)CN1C(=O)c2cccc(N)c2C1=O	68*	12%	39*	14%
Cc1ccc(NC(=S)c2ccncc2)cc1	5	-14%	18	2%
O=C(CSc1nnc(-c2ccco2)o1)Nc1ccccc1Cl	13	-14%	16*	-2%
Cc1cc(F)ccc1NC(=O)CCS(=O)(=O)c1ccc2c(c1)NC(=O)CO2	x	u	x	-1%
COc1ccc(N2CCN(C(=O)CCn3cnc4onc(-c5ccc(F)cc5)c4c3=O)CC2)cc1	x	-19%	x	-2%
CCn1c(/C=C/c2c(C)n(CC)c3ccccc23)nc2ccccc2c1=O	13	1%	12	-12%

Bioassay records as filed in PubChem BioAssay.
